Data taken from the supplement of paper PMC10849652.
The full data set covers some 8,800 targets. This sample favours those with a hit. About 0.5% of all pairs of compound and target were hits. A number with no mark means an inactive call.

Experiments:
Assay in all cases: log2 fold change, soluble protein after heating vs DMSO (PISA); higher = thermal stabilisation; K562 lysate, 10 uM; active = over 0.2 and 3.5 SD of the protein, either way, in both replicates (recomputed)
ibrutinib = compound: C=CC(=O)N1CCC[C@@H](n2nc(-c3ccc(Oc4ccccc4)cc3)c3c(N)ncnc32)C1 [ibrutinib]
In short: (§1)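 K562 pellets were dounce-homogenised in PBS pH 7.4 containing 1 mM MgCl2, and the crude extract, at 1 mg/mL protein, was exposed to 10 μM compound for 30 min. Aliquots were heated for 3 min across 48°C-58°C, pooled, brought to 0.5% NP-40 at 4°C and spun at 21,000xg for 90 min, with the supernatant taken as soluble protein. TMTpro 16plex LC-MS/MS with equalised channel sums quantified that protein. Values are log-two fold changes in thermal stability relative to solvent controls, taken from duplicates.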

[1] = compound: CC(=O)c1cnc2ccc(-c3cc(Cl)c(O)c(Cl)c3)nc2c1N[C@H]1CC[C@H](CN(C)C)CC1
In short: as §1

ralimetinib = compound: CC(C)(C)Cn1c(N)nc2ccc(-c3[nH]c(C(C)(C)C)nc3-c3ccc(F)cc3)nc21 [ralimetinib]
In short: as §1

[2] = compound: CC(C)(O)CC(=O)NCCn1ccc2ncnc(Nc3ccc(Oc4cccc(C(F)(F)F)c4)c(Cl)c3)c21
In short: as §1

[3] = compound: CC(C)C1=C2N=C(C=C(N2N=C1)NCC3=CC=CC=C3)NCCCCCCN
In short: as §1

[4] = compound: CC1=C(C(CC(=O)N1)C2=CC=C(C=C2)C(F)(F)F)C(=O)NC3=C(C=C4C(=C3)C=NN4)F
In short: as §1

[5] = compound: CC1=C(C2=C(C=C1)C(=O)C3=CC=CC=C3N2CCCN)C
In short: as §1

[6] = compound: CC1=C(C=C(C=C1)NC(=O)C2=CC(=CC=C2)C(C)(C)C#N)NC3=CC4=C(C=C3)N=CN(C4=O)C
In short: as §1

[7] = compound: CC1=C(C=C(C=C1)NC(=O)C2=CC(=CC=C2)N(C)C)NC(=O)C3=CC=C(C=C3)O
In short: as §1

[8] = compound: CC1=CC=C(C=C1)SC2=C3C=C(SC3=CN=C2)C(=O)N
In short: as §1

vemurafenib = compound: CCCS(=O)(=O)Nc1ccc(F)c(C(=O)c2c[nH]c3ncc(-c4ccc(Cl)cc4)cc23)c1F [vemurafenib]
In short: as §1

[9] = compound: CCCS(=O)(=O)Nc1ccc(F)c(C(=O)c2c[nH]c3ncc(Cl)cc23)c1F
In short: as §1

barasertib = compound: CCN(CCCOc1ccc2c(Nc3cc(CC(=O)Nc4cccc(F)c4)[nH]n3)ncnc2c1)CCOP(=O)(O)O [barasertib]
In short: as §1

[10] = compound: CC[C@@H]1C(=O)N(C)c2cnc(Nc3ccc(C(=O)NC4CCN(C)CC4)cc3OC)nc2N1C1CCCC1
In short: as §1

volasertib = compound: CC[C@@H]1C(=O)N(C)c2cnc(Nc3ccc(C(=O)N[C@H]4CC[C@H](N5CCN(CC6CC6)CC5)CC4)cc3OC)nc2N1C(C)C [volasertib]
In short: as §1

[11] = compound: CCn1c(C(=O)N(C2CC2)C2CC2)cc2c3c(ncn3C)c(Nc3cc(C)n(C)n3)nc21
In short: as §1

[12] = compound: CCn1cc(-c2ccnc3[nH]c(-c4cccc(CN(C)C)c4)cc23)c(-c2ccc(NC(=O)N(C)C)cc2)n1
In short: as §1

[13] = compound: CN1CCC(CNc2ccc3ncc(-c4cccc(OC(F)(F)F)c4)n3n2)CC1
In short: as §1

saracatinib = compound: CN1CCN(CCOc2cc(OC3CCOCC3)c3c(Nc4c(Cl)ccc5c4OCO5)ncnc3c2)CC1 [saracatinib]
In short: as §1

sotrastaurin = compound: CN1CCN(c2nc(C3=C(c4c[nH]c5ccccc45)C(=O)NC3=O)c3ccccc3n2)CC1 [sotrastaurin]
In short: as §1

UniProt Q71F56, sequence (Q71F56 whole entry, looked up): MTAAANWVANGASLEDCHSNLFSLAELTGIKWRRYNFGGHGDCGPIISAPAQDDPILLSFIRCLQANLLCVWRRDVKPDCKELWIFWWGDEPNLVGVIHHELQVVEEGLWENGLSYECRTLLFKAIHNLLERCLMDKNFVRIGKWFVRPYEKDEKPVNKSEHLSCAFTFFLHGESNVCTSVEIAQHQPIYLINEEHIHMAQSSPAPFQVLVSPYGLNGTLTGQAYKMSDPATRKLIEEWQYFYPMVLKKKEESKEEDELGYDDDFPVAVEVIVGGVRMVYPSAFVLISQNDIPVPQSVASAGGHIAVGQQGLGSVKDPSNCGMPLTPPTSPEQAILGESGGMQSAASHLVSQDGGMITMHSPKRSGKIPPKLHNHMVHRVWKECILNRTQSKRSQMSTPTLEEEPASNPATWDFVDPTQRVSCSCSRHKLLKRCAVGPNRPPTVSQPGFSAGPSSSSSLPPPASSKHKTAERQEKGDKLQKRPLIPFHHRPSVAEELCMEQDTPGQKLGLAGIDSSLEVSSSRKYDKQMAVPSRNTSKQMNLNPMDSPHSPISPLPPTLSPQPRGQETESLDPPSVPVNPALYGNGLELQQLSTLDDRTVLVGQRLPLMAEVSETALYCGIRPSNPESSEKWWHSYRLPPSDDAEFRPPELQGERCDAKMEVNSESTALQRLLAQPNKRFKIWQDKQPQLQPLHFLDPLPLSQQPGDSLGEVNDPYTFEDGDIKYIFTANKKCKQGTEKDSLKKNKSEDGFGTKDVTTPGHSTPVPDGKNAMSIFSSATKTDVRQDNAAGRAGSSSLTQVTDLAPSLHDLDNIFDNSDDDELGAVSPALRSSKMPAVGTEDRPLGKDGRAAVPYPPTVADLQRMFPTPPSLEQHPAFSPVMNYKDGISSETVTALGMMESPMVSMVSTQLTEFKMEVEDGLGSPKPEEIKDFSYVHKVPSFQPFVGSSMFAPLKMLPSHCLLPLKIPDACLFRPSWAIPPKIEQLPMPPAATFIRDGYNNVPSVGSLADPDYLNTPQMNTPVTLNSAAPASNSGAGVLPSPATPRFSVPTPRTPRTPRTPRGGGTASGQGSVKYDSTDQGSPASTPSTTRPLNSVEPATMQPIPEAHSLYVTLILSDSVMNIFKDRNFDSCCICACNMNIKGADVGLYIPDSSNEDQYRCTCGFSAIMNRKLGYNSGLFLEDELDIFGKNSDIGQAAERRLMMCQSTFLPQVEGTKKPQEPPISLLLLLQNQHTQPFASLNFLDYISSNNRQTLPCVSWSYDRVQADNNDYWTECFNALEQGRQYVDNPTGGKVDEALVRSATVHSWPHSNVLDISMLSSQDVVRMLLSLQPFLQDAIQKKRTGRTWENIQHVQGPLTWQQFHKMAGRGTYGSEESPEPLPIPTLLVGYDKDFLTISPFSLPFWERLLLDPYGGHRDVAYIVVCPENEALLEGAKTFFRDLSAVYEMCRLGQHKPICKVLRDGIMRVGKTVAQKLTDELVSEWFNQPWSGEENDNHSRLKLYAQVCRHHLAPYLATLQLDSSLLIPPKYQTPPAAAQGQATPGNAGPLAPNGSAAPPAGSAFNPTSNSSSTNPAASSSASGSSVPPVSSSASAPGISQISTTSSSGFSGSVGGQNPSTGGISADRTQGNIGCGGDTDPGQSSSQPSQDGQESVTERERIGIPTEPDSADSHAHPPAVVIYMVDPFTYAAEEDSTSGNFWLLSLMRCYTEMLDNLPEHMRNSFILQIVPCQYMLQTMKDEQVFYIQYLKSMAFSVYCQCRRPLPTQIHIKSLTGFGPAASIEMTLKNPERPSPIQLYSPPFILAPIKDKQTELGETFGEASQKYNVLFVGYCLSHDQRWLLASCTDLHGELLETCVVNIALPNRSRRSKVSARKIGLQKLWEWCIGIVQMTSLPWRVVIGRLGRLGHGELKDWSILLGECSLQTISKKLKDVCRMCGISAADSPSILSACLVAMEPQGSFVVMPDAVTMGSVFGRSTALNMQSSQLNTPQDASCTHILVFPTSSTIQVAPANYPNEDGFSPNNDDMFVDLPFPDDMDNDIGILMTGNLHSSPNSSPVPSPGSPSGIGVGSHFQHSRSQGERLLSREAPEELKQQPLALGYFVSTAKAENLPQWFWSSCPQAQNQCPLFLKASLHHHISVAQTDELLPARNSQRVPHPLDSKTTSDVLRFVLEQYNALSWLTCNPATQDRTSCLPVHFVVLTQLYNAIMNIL
UniProt P36507, sequence (P36507 whole entry, looked up): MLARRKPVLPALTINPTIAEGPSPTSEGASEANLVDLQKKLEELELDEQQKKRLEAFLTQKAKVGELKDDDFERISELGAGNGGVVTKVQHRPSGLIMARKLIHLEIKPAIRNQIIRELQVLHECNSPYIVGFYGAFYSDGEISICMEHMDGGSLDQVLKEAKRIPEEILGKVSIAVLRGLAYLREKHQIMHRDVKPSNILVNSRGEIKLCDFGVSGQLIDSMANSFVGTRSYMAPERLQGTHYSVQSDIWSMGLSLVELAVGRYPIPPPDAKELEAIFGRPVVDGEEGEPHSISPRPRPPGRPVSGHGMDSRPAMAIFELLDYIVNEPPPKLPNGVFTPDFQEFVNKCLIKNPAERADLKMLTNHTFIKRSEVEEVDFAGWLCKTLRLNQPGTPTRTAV
UniProt Q96IZ6, sequence (Q96IZ6 whole entry, looked up): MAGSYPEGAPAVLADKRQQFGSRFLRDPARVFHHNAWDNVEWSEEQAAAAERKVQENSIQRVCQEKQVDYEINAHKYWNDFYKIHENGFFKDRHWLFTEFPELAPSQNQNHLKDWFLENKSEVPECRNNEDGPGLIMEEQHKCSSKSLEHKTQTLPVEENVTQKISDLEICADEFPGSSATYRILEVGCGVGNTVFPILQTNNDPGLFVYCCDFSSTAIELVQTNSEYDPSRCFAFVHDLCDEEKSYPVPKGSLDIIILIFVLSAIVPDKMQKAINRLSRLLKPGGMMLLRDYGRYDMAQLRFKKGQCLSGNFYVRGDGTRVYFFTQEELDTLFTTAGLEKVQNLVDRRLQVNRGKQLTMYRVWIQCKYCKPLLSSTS
UniProt Q13015, sequence (Q13015 whole entry, looked up): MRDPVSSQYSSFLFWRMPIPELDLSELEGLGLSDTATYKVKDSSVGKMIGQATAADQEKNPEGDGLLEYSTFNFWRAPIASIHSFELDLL
UniProt Q8N4C8, sequence (Q8N4C8 whole entry, looked up): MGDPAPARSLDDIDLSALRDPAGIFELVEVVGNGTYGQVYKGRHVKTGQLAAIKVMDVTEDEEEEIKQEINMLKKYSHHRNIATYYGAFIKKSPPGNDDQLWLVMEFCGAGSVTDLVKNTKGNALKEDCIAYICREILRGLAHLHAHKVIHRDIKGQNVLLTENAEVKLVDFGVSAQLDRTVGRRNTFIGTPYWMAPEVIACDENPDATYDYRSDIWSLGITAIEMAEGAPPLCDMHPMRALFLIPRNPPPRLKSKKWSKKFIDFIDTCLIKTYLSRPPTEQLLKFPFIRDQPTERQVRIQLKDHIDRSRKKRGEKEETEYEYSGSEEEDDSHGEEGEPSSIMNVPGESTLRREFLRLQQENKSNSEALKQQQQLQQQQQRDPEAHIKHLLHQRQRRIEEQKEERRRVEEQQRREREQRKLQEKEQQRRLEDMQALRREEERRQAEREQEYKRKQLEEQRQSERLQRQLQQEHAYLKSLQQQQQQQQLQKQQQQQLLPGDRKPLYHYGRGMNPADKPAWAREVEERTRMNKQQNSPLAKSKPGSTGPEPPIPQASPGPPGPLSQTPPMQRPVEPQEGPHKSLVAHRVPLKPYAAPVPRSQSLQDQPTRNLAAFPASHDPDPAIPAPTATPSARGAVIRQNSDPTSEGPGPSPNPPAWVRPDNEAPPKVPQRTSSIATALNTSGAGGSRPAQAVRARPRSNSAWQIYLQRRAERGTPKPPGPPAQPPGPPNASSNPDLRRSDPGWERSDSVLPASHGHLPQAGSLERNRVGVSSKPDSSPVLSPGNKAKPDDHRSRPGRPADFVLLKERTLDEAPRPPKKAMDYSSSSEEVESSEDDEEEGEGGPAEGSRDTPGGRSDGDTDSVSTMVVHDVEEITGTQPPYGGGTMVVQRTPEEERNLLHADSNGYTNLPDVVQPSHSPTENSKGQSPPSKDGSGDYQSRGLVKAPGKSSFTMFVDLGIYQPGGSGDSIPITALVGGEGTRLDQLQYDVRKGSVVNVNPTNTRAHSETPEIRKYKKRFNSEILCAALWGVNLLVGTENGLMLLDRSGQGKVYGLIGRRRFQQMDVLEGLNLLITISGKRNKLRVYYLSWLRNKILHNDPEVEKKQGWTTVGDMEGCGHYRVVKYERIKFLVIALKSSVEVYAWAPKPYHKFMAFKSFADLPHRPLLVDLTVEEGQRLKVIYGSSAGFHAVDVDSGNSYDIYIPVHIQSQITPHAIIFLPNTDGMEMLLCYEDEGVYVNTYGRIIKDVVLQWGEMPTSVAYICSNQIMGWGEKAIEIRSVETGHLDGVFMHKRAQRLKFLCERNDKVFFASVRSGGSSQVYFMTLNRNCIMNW
UniProt O95777, sequence (O95777 whole entry, looked up): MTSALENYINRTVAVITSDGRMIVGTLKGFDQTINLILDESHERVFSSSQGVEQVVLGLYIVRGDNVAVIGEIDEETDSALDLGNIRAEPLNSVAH
UniProt Q9UBB5, sequence (Q9UBB5 whole entry, looked up): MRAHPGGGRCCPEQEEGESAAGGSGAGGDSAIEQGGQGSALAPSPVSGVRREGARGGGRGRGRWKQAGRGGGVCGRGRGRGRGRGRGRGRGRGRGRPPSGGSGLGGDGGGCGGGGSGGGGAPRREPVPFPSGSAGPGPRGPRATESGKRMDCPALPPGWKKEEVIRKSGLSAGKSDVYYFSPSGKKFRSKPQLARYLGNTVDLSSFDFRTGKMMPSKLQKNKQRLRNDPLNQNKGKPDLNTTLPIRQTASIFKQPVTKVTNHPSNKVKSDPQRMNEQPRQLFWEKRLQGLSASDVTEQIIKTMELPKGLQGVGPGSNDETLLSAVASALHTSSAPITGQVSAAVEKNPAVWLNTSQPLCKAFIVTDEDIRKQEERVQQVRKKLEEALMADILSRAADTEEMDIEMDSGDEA

Target	log2 fold change (ibrutinib)	log2 fold change [1]	log2 fold change (ralimetinib)	log2 fold change [2]	log2 fold change [3]	log2 fold change [4]	log2 fold change [5]	log2 fold change [6]	log2 fold change [7]	log2 fold change [8]	log2 fold change (vemurafenib)	log2 fold change [9]	log2 fold change (barasertib)	log2 fold change [10]	log2 fold change (volasertib)	log2 fold change [11]	log2 fold change [12]	log2 fold change [13]	log2 fold change (saracatinib)	log2 fold change (sotrastaurin)
KLHL36 (UniProt Q8N4N3)	0.002	-0.047	0.092	-0.028	0.053	-0.008	-0.085	-0.005	-0.098	-0.003	0.024	0.106	-0.088	0.077	-0.127	0.1	-0.006	-0.048	-0.031	0.099
LIMS1 isoform 3 (UniProt P48059)	0.003	0.033	0.003	0.023	-0.036	-0.012	-0.01	0.052	-0.023	-0.006	-0.055	-0.006	0.014	0.008	0.024	-0.002	-0.005	0.045	0.014	-0.162
LSM8 (UniProt O95777)	0.051	0.012	0.055	-0.021	-0.02	-0.01	-0.011	0.03	-0.007	0.005	-0.054	0.018	0.355	-0.019	0.027	0	-0.058	0.052	-0.005	-0.017
MAP2K2 (UniProt P36507)	0.239	0.443 (active)	-0.052	0.173	-0.007	-0.009	-0.033	-0.017	0.013	-0.014	0.224	0.184	0.026	-0.076	-0.089	0.008	0.252	-0.047	0.093	-0.002
MAT2B (UniProt Q9NZL9)	0	-0.008	-0.005	-0.006	-0.002	-0.023	0.016	0.015	-0.013	-0.005	0.036	0.016	0.001	-0.019	-0.006	-0.015	0.13	0	-0.018	0.013
MBD2 (UniProt Q9UBB5)	0.013	0.018	-0.043	-0.03	0.016	-0.013	-0.017	-0.053	-0.048	0.007	-0.014	0.016	-0.009	0.059	-0.021	0.073	-0.005	-0.007	-0.036	-0.089
MINK1 (UniProt Q8N4C8)	-0.003	0.013	0.042	-0.051	0.119	-0.144	-0.03	-0.008	0.013	0.021	-0.096	-0.107	-0.017	-0.012	0.022	0.076	-0.033	-0.09	0.007	0.079
METTL2A (UniProt Q96IZ6)	-0.006	0.044	0.048	0.068	0.018	0.021	0.038	-0.029	-0.025	0.002	0.073	0.058	0.023	-0.046	-0.015	-0.011	0.06	-0.113	-0.004	0.011
MED13L (UniProt Q71F56)	0.047	-0.036	0.014	-0.016	0.005	-0.027	-0.036	0.007	0.015	-0.035	-0.043	-0.012	0.028	0.01	-0.058	0.038	-0.023	0.064	-0.037	-0.018
LARS2 (UniProt Q15031)	0.009	0.034	0.026	0.156	-0.027	0.02	0.063	-0.036	0.046	0.028	-0.015	0.007	0.077	-0.103	-0.081	0.061	0.024	-0.073	0.029	0.072
LRPPRC (UniProt P42704)	0.006	0.023	0.027	0.019	0.018	-0.011	0.038	-0.009	0.052	0.016	0.032	0.024	0.101	-0.141	-0.072	0.076	0.033	-0.087	0.045	0.005
MLLT11 (UniProt Q13015)	-0.057	0.077	0.032	-0.116	0.164	0.174	-0.037	0.326	-0.008	0.055	-0.054	-0.048	0.143	-0.199	0.1	0.05	-0.01	-0.049	0.118	-0.04
